# From PubChem BioAssay (NCATS)
# Records with an inconclusive call do not appear. Entries that show only a call come without a potency. Active and inactive are the calls of the source. Unless noted, calls come from the whole dose curve; as a rule, active = well fitted curve in the direction sought with a large enough effect; inconclusive = small, poorly fitted or top-dose-only effect, or another doubt; inactive = no such curve, though single readings can be large; an effect the other way counts as inactive or inconclusive.
# Columns and labels:
# [1] = ZIKV-mCherry secondary qHTS for Zika virus inhibitors (AID 1347158); note: top concentration of the series differs between compounds
# How it was run: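 Compounds were tested in Vero monkey kidney cells infected with recombinant mCherry-expressing Zika virus at MOI 1 for 48-72 h at 37 °C. Fixed cells were nuclear-stained and imaged, and infection rate was taken as the fraction of mCherry-positive cells.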
# [2] = system: Zika virus NS2B-NS3 protease (linked); test: 384 well plate NINDS AMC confirmatory qHTS for Zika virus inhibitors (AID 1347163); note: nearly all actives have a fitted effect of over 50% in size; note: potency is the fitted concentration of half-maximal effect;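 for activity change, negative = inhibition: fluorescence of AMC released from Ac-VKTGKR-AMC peptide cleaved by the protease; top concentration of the series differs between compounds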
# How it was run: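 Fluorescence at 355/460 nm was read after 25 minutes of cleavage of 30 microM Ac-VKTGKR-AMC at room temperature, in the dark. Before substrate addition, compounds (up to 1 mM final) sat ~15 minutes with 5, 30 or 60 nM linked protease. Signals were normalized to no-enzyme and no-inhibitor wells.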
# [3] = Confirmatory screen NINDS Rhodamine qHTS for Zika virus inhibitors (AID 1347161); note: nearly all actives have a fitted effect of over 60% in size; note: potency is the fitted concentration of half-maximal effect;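 for activity change, negative = inhibition: purified Zika NS2B-NS3 protease with linked NS2B cofactor domain and Rhodamine110 peptide substrate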
# How it was run: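 Percent inhibition, normalized to uninhibited and enzyme-free controls, is fitted to a 4-parameter Hill equation. Fluorescence change comes from a 15-min cleavage of 1.5 microM bis-peptide Rhodamine110 substrate by 25 nM linked NS2B-NS3 at room temperature.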
# [4] = system: Zika virus NS2B-NS3 protease (linked construct); test: 384 well plate NINDS Rhodamine confirmatory qHTS for Zika virus inhibitors (AID 1347164);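 note: fluorescence from protease cleavage of Ac-LKRR-rhodamine 110 substrate; nearly all actives have a fitted effect of over 65% in size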; note: potency is the fitted concentration of half-maximal effect; for activity change, negative = inhibition: top concentration of the series differs between compounds
# How it was run: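 Enzyme (final 5/30/60 nM) + cpd (DMSO), ~15 min; add Ac-LKRR-Rd 10 microM final; 25 min RT, dark; FI ex 485/em 538; normalized to no-enzyme, no-inhibitor ctrls; aprotinin intraplate ctrl.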
# [5] = target: Cytochrome P450 2D6 (Homo sapiens) (UniProt P10635); test: Cytochrome P450 family 2 subfamily D member 6 (CYP2D6) small molecule antagonists: luciferase biochemical (cell-free) qHTS assay (AID 1645840; active = well fitted curve in the direction sought with a large enough effect in the repeat runs; an effect the other way counts as inactive or inconclusive; note: potency is the fitted concentration of half-maximal effect; nearly all actives have a fitted effect of over 55% in size)
# Cytochrome P450 2D6 (Homo sapiens), sequence (P10635 whole entry, looked up): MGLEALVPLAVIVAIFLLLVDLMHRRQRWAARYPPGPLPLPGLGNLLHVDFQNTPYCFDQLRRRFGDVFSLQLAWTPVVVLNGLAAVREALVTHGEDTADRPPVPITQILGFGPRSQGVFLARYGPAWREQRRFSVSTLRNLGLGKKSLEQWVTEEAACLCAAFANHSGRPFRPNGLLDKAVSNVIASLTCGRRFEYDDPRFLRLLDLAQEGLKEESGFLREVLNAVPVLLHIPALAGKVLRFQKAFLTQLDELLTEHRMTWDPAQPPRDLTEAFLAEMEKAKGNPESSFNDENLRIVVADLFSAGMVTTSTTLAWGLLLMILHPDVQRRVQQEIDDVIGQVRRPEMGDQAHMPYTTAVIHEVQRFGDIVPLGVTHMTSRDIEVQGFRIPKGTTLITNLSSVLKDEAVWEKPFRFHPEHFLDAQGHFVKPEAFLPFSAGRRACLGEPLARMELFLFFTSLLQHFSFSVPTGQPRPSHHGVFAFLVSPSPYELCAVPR
# How it was run: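 P450-Glo CYP2D6 system: proluciferin substrate converted by enzyme to luciferin, read by luminescence proportional to activity. Enzyme-substrate mix with compound 10 min at room temperature, then NADPH regeneration 1 h before detection reagent.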
# [6] = target: Cytochrome P450 2C9 (Homo sapiens) (UniProt P11712); test: Cytochrome P450 family 2 subfamily C member 9 (CYP2C9) small molecule antagonists: luciferase biochemical (cell-free) qHTS assay (AID 1645842; active = well fitted curve in the direction sought with a large enough effect in the repeat runs; an effect the other way counts as inactive or inconclusive; note: potency is the fitted concentration of half-maximal effect; nearly all actives have a fitted effect of over 55% in size)
# Cytochrome P450 2C9 (Homo sapiens), sequence (P11712 whole entry, looked up): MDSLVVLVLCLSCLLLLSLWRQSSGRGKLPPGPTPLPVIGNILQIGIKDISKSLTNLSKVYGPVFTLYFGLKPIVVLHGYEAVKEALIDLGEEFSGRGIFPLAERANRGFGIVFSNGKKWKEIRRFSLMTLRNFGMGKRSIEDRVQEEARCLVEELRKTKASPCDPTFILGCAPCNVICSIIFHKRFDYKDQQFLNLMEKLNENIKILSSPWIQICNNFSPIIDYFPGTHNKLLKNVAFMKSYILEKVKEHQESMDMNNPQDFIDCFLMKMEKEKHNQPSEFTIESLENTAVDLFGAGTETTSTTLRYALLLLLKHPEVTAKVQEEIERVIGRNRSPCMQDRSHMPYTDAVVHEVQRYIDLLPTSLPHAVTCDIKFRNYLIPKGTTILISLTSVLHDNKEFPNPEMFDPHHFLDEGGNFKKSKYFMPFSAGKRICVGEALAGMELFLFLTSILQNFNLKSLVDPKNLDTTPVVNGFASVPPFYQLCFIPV
# How it was run: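 P450-Glo CYP2C9 system: proluciferin substrate with enzyme in mix containing 0.4% BSA, 10 min at room temperature, then NADPH regeneration solution added and incubated 1 h at 37C. Detection reagent stopped reaction; luminescence read after 20 min as RLU.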
# [7] = Confirmatory screen GU Rhodamine qHTS for Zika virus inhibitors qHTS (AID 1347157); note: nearly all actives have a fitted effect of over 70% in size; note: potency is the fitted concentration of half-maximal effect
# How it was run: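 Percent inhibition came from the 15-min rise in Rhodamine110 fluorescence (1.5 microM substrate, ~15% conversion), normalized to no-inhibitor and no-enzyme wells and Hill-fitted. Unlinked protease, 25 nM, pH 8.0 Tris buffer; compounds up to 114 microM, 15-min preincubation.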
# [8] = target: Calcium and integrin-binding protein 1 (Homo sapiens) (UniProt Q99828); test: Primary qHTS for Identification of Calcium Integrin Binding Protein 1 (CIB1) Competitor (AID 1508620);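 note: GST tagged CIB1 binding a fluorescein labelled alphaIIb integrin peptide tracer; top concentration of the series differs between compounds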
# Calcium and integrin-binding protein 1 (Homo sapiens), sequence (Q99828 whole entry, looked up): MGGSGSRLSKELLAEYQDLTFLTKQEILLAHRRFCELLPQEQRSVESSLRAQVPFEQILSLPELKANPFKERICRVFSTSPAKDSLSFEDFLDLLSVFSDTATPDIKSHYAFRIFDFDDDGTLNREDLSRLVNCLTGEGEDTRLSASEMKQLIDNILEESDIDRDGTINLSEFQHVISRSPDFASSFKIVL
# How it was run: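 CIB1-GST (1 uM final) and compound incubated 15 min at room temperature before adding FITC-alphaIIb peptide tracer (100 nM final). Competition for binding read by fluorescence polarization (ex 480, em 540) after another 15 min at room temperature.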
# [9] = Tertiary RLuc qRT-PCR qHTS assay for Zika virus inhibitors (AID 1347169); note: top concentration of the series differs between compounds; nearly all actives have a fitted effect of over 55% in size
# How it was run: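 Vero, 1,000 cells/well, o/n 37 C; cpd pinned in DMSO; ZIKV-RLuc Cambodian, MOI 1-2, 48-72 h 37 C; live-cell RLuc substrate, lum read at 1-1.5 h.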
# [10] = target: Cytochrome P450 3A4 (Homo sapiens) (UniProt P08684); test: qHTS Assay for Inhibitors and Substrates of Cytochrome P450 3A4 (AID 884); note: nearly all actives have a fitted effect of over 50% in size
# Cytochrome P450 3A4 (Homo sapiens), sequence (P08684 whole entry, looked up): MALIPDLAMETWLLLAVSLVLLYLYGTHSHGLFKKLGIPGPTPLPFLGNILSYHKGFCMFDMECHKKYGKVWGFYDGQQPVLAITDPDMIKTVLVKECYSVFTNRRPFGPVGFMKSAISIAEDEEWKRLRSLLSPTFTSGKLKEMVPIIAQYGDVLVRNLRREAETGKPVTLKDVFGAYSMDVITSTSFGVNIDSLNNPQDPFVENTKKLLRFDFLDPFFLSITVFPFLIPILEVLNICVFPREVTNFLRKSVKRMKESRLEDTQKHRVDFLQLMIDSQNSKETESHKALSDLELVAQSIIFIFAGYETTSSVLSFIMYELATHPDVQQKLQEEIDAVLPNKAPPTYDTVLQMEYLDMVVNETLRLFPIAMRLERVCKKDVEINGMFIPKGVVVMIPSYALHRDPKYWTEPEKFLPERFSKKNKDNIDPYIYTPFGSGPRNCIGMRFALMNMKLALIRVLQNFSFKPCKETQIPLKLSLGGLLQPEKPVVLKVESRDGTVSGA
# How it was run: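 Luminescent readout of luciferin produced by CYP3A4 (20 nM) dealkylation of Luciferin-PPXE, 25 uM (its KM). NADPH-driven reaction ran 60 min at RT after 10 min compound preincubation; data scaled to 57 uM ketoconazole as 100% inhibition.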
# [11] = Confirmation and Secondary Assay for Modulators of Hemoglobin Beta Chain Splicing at IVS2 654 locus (AID 910);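 note: HeLa cells stably carrying EGFP split by mutant beta-globin IVS2-654 intron; per-well total GFP intensity by laser scanning cytometry after 2-day treatment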
# How it was run: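 Readout: per-well total peak green fluorescence (488 nm ex, 500–520 nm em) from objects 5–250 µm, reflecting correct splicing of an EGFP-654 reporter. Compounds were applied for 2 days at 37 °C to overnight-plated HeLa EGFP-654 cells; controls were DMSO and 500 nM IVS2-654 PNA.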
# [12] = Confirmation and Secondary Assay for Modulators of Hemoglobin Beta Chain Splicing at IVS2 705 locus (AID 930);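 note: HeLa cells stably expressing the EGFP-705 splicing reporter; GFP fluorescence per well restored by corrected splicing of the IVS2-705 intron in EGFP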
# How it was run: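 Fluorescence gain (488 nm laser, 500-520 nm PMT) reflects restored correct splicing of a mutant IVS2-705 intron inside EGFP in stably transfected HeLa cells after 2-day compound treatment.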
# [13] = qHTS Assay for Lipid Storage Modulators (AID 1519; calls by dose curve); details: Drosophila S3 cells, BODIPY lipid droplet/cell ratio, laser cytometry, cells loaded with oleic acid
# How it was run: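 Cells seeded at 5,000 per well were treated with compounds over a concentration series and loaded with oleic acid (400 uM, as added). Lipid droplet fluorescence (488 nm excitation, 500-530 nm channel) was read by laser-scanning cytometry and normalized to 20 uM Triacsin C.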
# [14] = target: Ubiquitin carboxyl-terminal hydrolase 1 (Homo sapiens) (UniProt O94782); test: Inhibitors of USP1/UAF1: Pilot qHTS (AID 504865);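 note: rhodamine fluorescence freed from ubiquitin-rhodamine substrate followed over time; top concentration of the series differs between compounds; nearly all actives have a fitted effect of over 35% in size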
# Ubiquitin carboxyl-terminal hydrolase 1 (Homo sapiens), sequence (O94782 whole entry, looked up): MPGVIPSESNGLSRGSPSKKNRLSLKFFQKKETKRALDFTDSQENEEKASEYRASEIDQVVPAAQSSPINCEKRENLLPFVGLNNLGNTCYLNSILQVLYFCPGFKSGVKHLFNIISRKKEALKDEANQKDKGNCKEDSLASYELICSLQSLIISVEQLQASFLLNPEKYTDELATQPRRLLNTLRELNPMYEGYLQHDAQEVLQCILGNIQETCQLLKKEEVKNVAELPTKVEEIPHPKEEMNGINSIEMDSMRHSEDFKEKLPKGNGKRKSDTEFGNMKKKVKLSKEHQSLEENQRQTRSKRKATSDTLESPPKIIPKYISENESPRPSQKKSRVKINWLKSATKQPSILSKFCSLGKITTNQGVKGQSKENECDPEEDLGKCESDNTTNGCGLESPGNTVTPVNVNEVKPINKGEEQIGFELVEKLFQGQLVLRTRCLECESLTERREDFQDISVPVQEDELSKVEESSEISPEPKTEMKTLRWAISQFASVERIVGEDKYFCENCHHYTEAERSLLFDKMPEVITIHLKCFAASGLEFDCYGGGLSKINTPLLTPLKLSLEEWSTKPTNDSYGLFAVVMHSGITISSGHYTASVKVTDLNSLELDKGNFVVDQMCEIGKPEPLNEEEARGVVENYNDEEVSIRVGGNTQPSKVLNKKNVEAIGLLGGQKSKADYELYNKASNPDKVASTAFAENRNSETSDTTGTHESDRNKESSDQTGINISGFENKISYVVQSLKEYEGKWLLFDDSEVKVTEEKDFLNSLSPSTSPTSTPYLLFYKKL
# How it was run: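 In 50mM HEPES pH 7.8 containing 0.5mM EDTA, 1mM TCEP, 0.1 mg/ml BSA and 0.01% Tween-20, 1nM USP1/UAF1 is exposed to compound for 15 min, then Ub-Rho (150nM final) is added and fluorescence is read over time.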
smiles,measurement,setting,value
Cc1oc2c(cc(NS(=O)(=O)c3ccc(C(C)C)cc3)c3ccccc32)c1C(=O)OCc1ccccc1,Potency,[1],inactive
same,Potency,[2],inactive
Cc1ccc(S(=O)(=O)Nc2cc(SCC(=O)O)c(O)c3ccccc23)cc1[N+](=O)[O-],Potency,[1],inactive
same,Potency,[3],6.98 µM (active)
same,Potency,[2],31.6 µM (active)
same,"activity change, negative = inhibition",[4],-280% [at 100 µM] (inactive)
O=C(O)COc1ccc(-c2nccc3c2C(=O)N(Cc2cccc(C(F)(F)F)c2)CC(COc2cccc(F)c2)O3)cc1 (stereo not given),Potency,[1],inactive
same,Potency,[4],28.2 µM (active)
Cc1ccc(Nc2nnc(-c3ccc(C)c(S(=O)(=O)NCc4nc5ccccc5[nH]4)c3)c3ccccc23)cc1,Potency,[1],inactive
same,Potency,[2],inactive
same,Potency,[5],6.01 µM (active)
same,Potency,[6],5.35 µM (active)
O=C(OCC#CCSc1nnc(-c2ccccc2Cl)o1)c1ccc(F)cc1,Potency,[7],inactive
same,Potency,[3],inactive
same,outcome,[8],inactive
CCOC(=O)c1ccc(CN(Cc2ccc(F)cc2)S(=O)(=O)c2ccc(F)c(C(=O)Nc3ccccc3C(F)(F)F)c2)cc1,Potency,[7],inactive
same,Potency,[9],inactive
Cc1ccc(-c2nnc(Nc3ccc(S(N)(=O)=O)cc3)c3ccccc23)cc1S(=O)(=O)N1CCOCC1,Potency,[1],inactive
same,Potency,[9],inactive
CCOC(=O)c1ccc(N2C(=O)c3n[nH]c(-c4cccs4)c3C2c2ccc(C(C)(C)C)cc2)cc1 (stereo not given),Potency,[7],20 µM (active)
same,Potency,[2],inactive
O=C(Nc1ccc(C(=O)OCc2cc(=O)n3nc(C4CC4)sc3n2)cc1)c1cccc(Cl)c1,Potency,[1],inactive
same,Potency,[2],inactive
same,Potency,[4],inactive
COc1ccc(S(=O)(=O)c2c(Nc3cccc(Cl)c3)sc(C(=O)c3ccccc3)c2N)cc1,Potency,[7],inactive
same,Potency,[3],inactive
same,Potency,[9],inactive
Cc1cccc(C(=O)Nc2ccc(C(=O)OCc3cc(=O)n4nc(C5CC5)sc4n3)cc2)c1,Potency,[1],inactive
same,Potency,[2],inactive
same,Potency,[9],inactive
O=C(Nc1cccc(C(=O)OCc2cc(=O)n3c4c(sc3n2)CCCC4)c1)c1cccc(Cl)c1,Potency,[7],inactive
same,Potency,[9],inactive
CC(C)c1nn2c(=O)cc(COC(=O)c3ccccc3NC(=O)c3cccc(Cl)c3)nc2s1,Potency,[7],inactive
same,Potency,[3],inactive
same,Potency,[9],inactive
N#C/C(=C\c1ccc(-c2cc(Cl)ccc2Cl)o1)C(=O)Nc1ccccc1C(=O)O,Potency,[7],3.16 µM (active)
same,Potency,[2],20 µM (active)
same,Potency,[9],inactive
O=C(Nc1ccccc1C(=O)OCc1cc(=O)n2c3c(sc2n1)CCCC3)c1ccc(Cl)cc1,Potency,[7],inactive
same,Potency,[9],inactive
CC(C)CN1CC(CNC(=O)c2ccc(Oc3ccccc3)cc2)Oc2ccnc(-c3ccc(OCC(=O)O)cc3)c2C1=O (stereo not given),Potency,[1],inactive
same,Potency,[4],28.2 µM (active)
O=C(Nc1ccccc1C(F)(F)F)c1ccc2oc(=O)c(S(=O)(=O)c3ccc(F)cc3)cc2c1,Potency,[7],inactive
same,Potency,[9],inactive
CN(C)c1cc(CNCC(C)(C)C)c(O)c2c1C[C@H]1C[C@H]3[C@H](N(C)C)C(=O)C(C(N)=O)=C(O)[C@@]3(O)C(=O)C1=C2O,Potency,[1],inactive
same,Potency,[3],inactive
same,Potency,[2],178 µM (active)
same,Potency,[4],158 µM (active)
COc1ccc(OC)c(Nc2sc(C(=O)c3ccccc3)c(N)c2S(=O)(=O)c2ccccc2)c1,Potency,[7],inactive
same,Potency,[3],inactive
same,Potency,[9],inactive
O=C(O)Cc1cc(I)c(Oc2cc(I)c(O)c(I)c2)c(I)c1,Potency,[10],inactive
same,outcome,[11],inactive
same,outcome,[12],inactive
same,"activity change, negative = inhibition",[13]; at 57.5 µM (top of the series),3.04% (inactive)
same,max response,[13]; measured here: cell count channel max response,12.2%
same,max response,[13]; measured here: lipid channel max response,14.7%
same,Potency,[14],inactive
same,Potency,[7],inactive
same,Potency,[9],inactive
O=C(O)c1nc2cc(Cl)c(Cl)cc2[nH]c1=O,Potency,[10],inactive
same,outcome,[11],inactive
same,outcome,[12],inactive
same,Potency,[14],inactive
same,Potency,[7],inactive
same,Potency,[3],inactive
same,Potency,[9],inactive
CCCCc1nn2c(=O)cc(COC(=O)c3ccc(NC(=O)c4cccs4)cc3)nc2s1,Potency,[7],inactive
same,Potency,[3],inactive
same,Potency,[9],inactive
